Experimental data taken from PubChem BioAssay (NCATS).
Inconclusive results are not listed. The source made the active and inactive calls. The call rests on the fitted dose curve; in most records, active means well fitted inhibition curve with a large enough effect; inconclusive means small, poorly fitted or top-dose-only effect; inactive means flat fitted curve, though single readings scatter.

Tested on: HaCat
Test: Cytotoxic Profiling of Annotated Libraries Using Quantitative High-Throughput Screening (AID 1296008); further: nearly all actives have a fitted effect of over 60% in size
Details: Five cell lines viability, CellTiter-Glo ATP luminescence, 48-72 h; max response: stronger effect = lower value
Method in brief: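 Compounds were pin-transferred onto cells and incubated 48 or 72 hr at 37 degree Celsius, 95% humidity. CellTiter-Glo was added, plates sat 10 min at room temperature, then ATP-coupled luminescence was imaged as the viability read-out.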
On the % scale 0 is the no-effect control and ±100 the full control effect; potency means the concentration at half of the fitted maximal effect.

Structure (SMILES)	max response	outcome	Potency
CN1C(=O)N(c2ccc(C#N)c(C(F)(F)F)c2)C(=O)[C@]1(CO)c1ccccc1	1.18% (inactive)		
C=C1[C@@H]2CC[C@@]3(C)[C@H](c4ccoc4)OC(=O)C[C@]13O[C@H]1CC(=O)C(C)(C)[C@H](C(OC(C)=O)C(=O)OC)[C@]12C (some centres undefined)		inactive	
C[C@@H]1C(=O)O[C@H]2[C@H](O)[C@@]34[C@@H]5OC(=O)[C@@]3(O[C@@H]3OC(=O)[C@@H](O)[C@@]34[C@H](C(C)(C)C)[C@H]5O)[C@@]12O		inactive	
COC(=O)C1(C)CCC(O)C2(C)c3c(O)cc(C(C)C)cc3C(O)C(OC(C)=O)C12 (centres undefined)	-12.7% (inactive)		
CN1C(=O)c2ccccc2NC(=O)C1Cc1ccccc1 (centres undefined)	2.89% (inactive)		
CCC(C)(OC(C)=O)C(=O)O[C@H]1[C@H](OC(C)=O)C[C@@H]2[C@@](C)([C@@H]3C[C@H]4C=CO[C@H]4O3)[C@H](C)C[C@H](OC(C)=O)[C@@]2(COC(C)=O)[C@@]12CO2 (some centres undefined)		inactive	
CCN1C[C@]2(COC(=O)c3ccccc3N3C(=O)C[C@H](C)C3=O)CC[C@H](OC)[C@@]34[C@@H]5C[C@H]6[C@H](OC)[C@@H]5[C@](O)(C[C@@H]6OC)[C@](O)([C@@H](OC)[C@H]23)[C@@H]14	-1.58% (inactive)		
CO[C@H]1[C@H](O)[C@H](O[C@H]2CC[C@]3(C)C4CC[C@]5(C)[C@H](C6=CC(=O)OC6)CC[C@]5(O)C4CC[C@@H]3C2)O[C@@H](C)[C@@H]1O (some centres undefined)			2.24 µM (active)
N#CC(OC1OC(COC2OC(CO)C(O)C(O)C2O)C(O)C(O)C1O)c1ccccc1 (centres undefined)		inactive	
COc1cc(C(=O)O[C@H]2[C@@H]3C=CO[C@@H](O[C@@H]4O[C@H](CO)[C@@H](O)[C@H](O)[C@H]4O)[C@@H]3[C@@]3(CO)O[C@@H]23)ccc1O		inactive	
CC1=C2C[C@H]3[C@@H](CC=C4C[C@@H](O)CC[C@@]43C)[C@@H]2CC[C@]12O[C@@H]1C[C@H](C)CN[C@H]1[C@H]2C	3.98% (inactive)		
CCC(C)(C#N)O[C@@H]1O[C@H](CO)[C@@H](O)[C@H](O)[C@H]1O (some centres undefined)		inactive	
C1=C2CCCN[C@H]2[C@@H]2C[C@H]1[C@H]1CCCCN1C2	-5.08% (inactive)		
CCCCCCn1c(=O)c(C(=O)Nc2ccc(C(=O)OCCC)cc2)c(O)c2ccccc21		inactive	
C=C[C@H]1CN2CC[C@H]1C[C@@H]2[C@@H](O)c1ccnc2ccccc12	1.51% (inactive)		
OCCCCC#Cc1cncc(OC[C@@H]2CCN2)c1		inactive	
COC(=O)N1CCN(C(=O)Cc2ccc(Cl)c(Cl)c2)[C@@H](CN2CCCC2)C1	-8.83% (inactive)		
COC1=CC(=O)O[C@@H](CCc2ccccc2)C1	3.86% (inactive)		
CN1[C@H]2C[C@H](OC(=O)[C@H](CO)c3ccccc3)C[C@@H]1[C@@H](O)C2		inactive	
CCc1[nH]c2ccc(OC)cc2c1CCN(C)C	1.59% (inactive)		
COc1cc2c(cc1OC)[C@@]13CCN4CC5=CCO[C@H]6CC(=O)N2[C@H]1[C@H]6[C@H]5C[C@H]43	-7.03% (inactive)		
COC1C(O)C(OC2CCC3(C=O)C(CCC4C3CCC3(C)C(C5=CC(=O)OC5)CCC43O)C2)OC(C)C1OC1OC(CO)C(O)C(O)C1O (centres undefined)			1.72 µM (active)
Cc1cccc(NC(=O)N[C@@H]2N=C(c3ccccc3)c3ccccc3N(C)C2=O)c1		inactive	
COc1cc(C)[nH]c(=O)c1CNC(=O)c1c(C)n([C@H](C)C2CCOCC2)c2ccccc12	4.27% (inactive)		
